PubChem BioAssay AID1159580 (chemical genetic matrix, 2015)
About 2,000 (36%) of roughly 5,500 compounds were called active. Not shown: some 18% with an inconclusive outcome. This is one part of the list. Values without a mark were called inactive. Rule as the data show it: active = normalized growth mostly below about 0.91 (no sharp cut-off); inconclusive = no clear call, values can overlap the other calls; inactive = mostly above about 0.92.

Test: chemical genetic growth profiling, strain panel (AID 1159580);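 also: tested at 20 µM; growth read once vehicle control cultures reached saturation at 30 °C; 1 = growth at the plate median or of vehicle wells; lower values mean less growth of the strain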
Conditions: S. cerevisiae deletion strains, growth OD
[1] = locus YDL101C, strain DUN1, stronger effect = lower value
[2] = locus YHR030C, strain SLT2, stronger effect = lower value

c1ccc(CN2CCC(n3nnc4cccnc43)CC2)cc1
normalized growth (locus YAL013W, strain DEP1, stronger effect = lower value): 0.995
normalized growth (locus YBR229C, strain ROT2, stronger effect = lower value): 1.01
normalized growth (locus YCL061C, strain MRC1, stronger effect = lower value): 1.02
normalized growth [1]: 0.987
normalized growth (locus YDL134C, strain PPH21, stronger effect = lower value): 0.993
normalized growth (locus YDR150W, strain NUM1, stronger effect = lower value): 0.997
normalized growth (locus YEL061C, strain CIN8, stronger effect = lower value): 1.01
normalized growth (locus YGR078C, strain PAC10, stronger effect = lower value): 1.01
normalized growth (locus YGR229C, strain SMI1, stronger effect = lower value): 0.997
normalized growth [2]: 0.995
normalized growth (locus YHR087W, strain rtc3, stronger effect = lower value): 1.01
normalized growth (locus YJR043C, strain POL32, stronger effect = lower value): 1.01
normalized growth (locus YJR075W, strain HOC1, stronger effect = lower value): 1
normalized growth (locus YLR039C, strain RIC1, stronger effect = lower value): 1
normalized growth (locus YLR058C, strain SHM2 (second series), stronger effect = lower value): 1.04
normalized growth (locus YLR085C, strain ARP6, stronger effect = lower value): 0.995
normalized growth (locus YLR262C, strain YPT6, stronger effect = lower value): 0.957
normalized growth (locus YML094W, strain GIM5, stronger effect = lower value): 0.984
normalized growth (locus YMR219W, strain ESC1, stronger effect = lower value): 1
normalized growth (locus YMR263W, strain SAP30, stronger effect = lower value): 1.01
normalized growth (locus YNL153C, strain GIM3, stronger effect = lower value): 1.01
normalized growth (locus YNL298W, strain CLA4 (second series), stronger effect = lower value): 0.965
normalized growth (locus YNL322C, strain KRE1, stronger effect = lower value): 0.996
normalized growth (locus YNR030W, strain Alg12, stronger effect = lower value): 1.01
normalized growth (locus YPL055C, strain LGE1, stronger effect = lower value): 1.03
normalized growth (locus YPL241C, strain CIN2, stronger effect = lower value): 0.983
normalized growth (locus YPR135W, strain CTF4, stronger effect = lower value): 1.01

Clc1ccc(CN2CCN(c3cccc4[nH]ccc34)CC2)cc1Cl
normalized growth (locus YAR019C, strain CDC15, stronger effect = lower value): 0.997
normalized growth (locus YBL105C, strain PKC1, stronger effect = lower value): 0.993
normalized growth (locus YBR135W, strain CKS1, stronger effect = lower value): 0.995
normalized growth (locus YBR136W, strain MEC1, stronger effect = lower value): 0.994
normalized growth (locus YBR160W, strain CDC28, stronger effect = lower value): 0.986
normalized growth (locus YDL017W, strain CDC7, stronger effect = lower value): 0.994
normalized growth (locus YDL028C, strain MPS1, stronger effect = lower value): 0.999
normalized growth [1]: 0.988
normalized growth (locus YDL108W, strain KIN28, stronger effect = lower value): 0.983
normalized growth (locus YDL132W, strain cdc53, stronger effect = lower value): 0.993
normalized growth (locus YDL214C, strain PRR2, stronger effect = lower value): 0.962
normalized growth (locus YDR052C, strain DBF4, stronger effect = lower value): 0.996
normalized growth (locus YDR054C, strain cdc34, stronger effect = lower value): 0.993
normalized growth (locus YDR226W, strain ADK1, stronger effect = lower value): 0.984
normalized growth (locus YDR477W, strain SNF1, stronger effect = lower value): 0.972
normalized growth (locus YER123W, strain YCK3, stronger effect = lower value): 0.917
normalized growth (locus YER133W, strain GLC7, stronger effect = lower value): 0.977
normalized growth (locus YFL009W, strain cdc4, stronger effect = lower value): 0.986
normalized growth (locus YFL029C, strain CAK1, stronger effect = lower value): 0.994
normalized growth (locus YFR003C, strain YPI1, stronger effect = lower value): 0.992
normalized growth (locus YFR019W, strain FAB1, stronger effect = lower value): 0.971
normalized growth (locus YFR028C, strain CDC14, stronger effect = lower value): 0.991
normalized growth (locus YGR040W, strain KSS1, stronger effect = lower value): 0.962
normalized growth (locus YGR052W, strain FMP48, stronger effect = lower value): 1.1
normalized growth (locus YGR092W, strain DBF2, stronger effect = lower value): 0.942
normalized growth [2]: 1.16 [resistant] (active)
normalized growth (locus YHR079C, strain IRE1, stronger effect = lower value): 1.11
normalized growth (locus YHR082C, strain KSP1, stronger effect = lower value): 1.09
normalized growth (locus YHR205W, strain SCH9, stronger effect = lower value): 0.974
normalized growth (locus YIL147C, strain SLN1, stronger effect = lower value): 0.992
normalized growth (locus YJL095W, strain BCK1, stronger effect = lower value): 1.1
normalized growth (locus YJL128C, strain PBS2, stronger effect = lower value): 0.946
normalized growth (locus YJL157C, strain FAR1, stronger effect = lower value): 0.968
normalized growth (locus YJR016C, strain ILV3, stronger effect = lower value): 0.993
normalized growth (locus YJR066W, strain TOR1 (second series), stronger effect = lower value): 0.958
normalized growth (locus YJR066W, strain TOR1, stronger effect = lower value): 1.13
normalized growth (locus YKL048C, strain ELM1, stronger effect = lower value): 0.988
normalized growth (locus YKL067W, strain YNK1, stronger effect = lower value): 0.982
normalized growth (locus YKL101W, strain HSL1, stronger effect = lower value): 0.968
normalized growth (locus YKL193C, strain SDS22, stronger effect = lower value): 0.992
normalized growth (locus YKL203C, strain TOR2, stronger effect = lower value): 1.04
normalized growth (locus YLR113W, strain HOG1, stronger effect = lower value): 1.07
normalized growth (locus YLR133W, strain CKI1, stronger effect = lower value): 0.977
normalized growth (locus YLR403W, strain SFP1, stronger effect = lower value): 0.965
normalized growth (locus YML070W, strain DAK1, stronger effect = lower value): 0.964
normalized growth (locus YMR001C, strain CDC5, stronger effect = lower value): 0.993
normalized growth (locus YMR205C, strain PFK2 (second series), stronger effect = lower value): 0.976
normalized growth (locus YMR277W, strain FCP1, stronger effect = lower value): 1
normalized growth (locus YNL006W, strain LST8, stronger effect = lower value): 0.999
normalized growth (locus YNL020C, strain ARK1, stronger effect = lower value): 0.981
normalized growth (locus YNL161W, strain CBK1, stronger effect = lower value): 0.998
normalized growth (locus YNL183C, strain NPR1, stronger effect = lower value): 1.11
normalized growth (locus YNL207W, strain RIO2, stronger effect = lower value): 0.993
normalized growth (locus YNL222W, strain SSU72, stronger effect = lower value): 0.992
normalized growth (locus YNL307C, strain MCK1 (second series), stronger effect = lower value): 0.995
normalized growth (locus YOL078W, strain AVO1, stronger effect = lower value): 0.996
normalized growth (locus YOL136C, strain PFK27, stronger effect = lower value): 0.974
normalized growth (locus YOR061W, strain CKA2, stronger effect = lower value): 0.955
normalized growth (locus YOR119C, strain RIO1, stronger effect = lower value): 1.03
normalized growth (locus YOR231W, strain MKK1, stronger effect = lower value): 1.08
normalized growth (locus YOR329C, strain SCD5, stronger effect = lower value): 0.999
normalized growth (locus YPL031C, strain PHO85, stronger effect = lower value): 0.977
normalized growth (locus YPL153C, strain RAD53, stronger effect = lower value): 0.97
normalized growth (locus YPL204W, strain HRR25, stronger effect = lower value): 0.979
normalized growth (locus YPL209C, strain IPL1, stronger effect = lower value): 0.997
normalized growth (locus YPL256C, strain CLN2, stronger effect = lower value): 1.07
normalized growth (locus YPR025C, strain CCL1, stronger effect = lower value): 0.995
normalized growth (locus YPR106W, strain ISR1, stronger effect = lower value): 0.99
normalized growth (locus YPR111W, strain DBF20, stronger effect = lower value): 0.992
normalized growth (strain NNK1, stronger effect = lower value): 0.993
normalized growth (strain TSCII, stronger effect = lower value): 1
